IL1B secr inh – blocks inflammasome-driven IL-1 beta release. THP-1 LPS/ATP IL-1B secretion, AlphaLISA, 16 h; hits give low values. activity change, % at 57.5 µM. actives 4.7% (n = 360,000); in the data active = activity change below about -50%; inconclusive = mostly about -30% to -49%; also: % is scaled to controls: 0 for no effect and ±100 for the full control effect
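Secreted IL-1B measured by AlphaLISA bead assay after 16 h compound exposure of THP-1 cells; compounds (final up to 57.5 uM) added 1 h before LPS (250 ng/mL) and ATP (1.25 mM) stimulation; lower signal means less secretion.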
HepG2 tox – counter-screen for TGF-b inhibitors: cytotoxicity in HepG2 cells | HepG2 CAGA-GFP viability, ATP luminescence, 18 h | Potency, µM (series often up to 46.1 µM), inactives show top-dose activity change, negative = cytotoxicity, hits mostly cytotoxic | actives 0.76% (n = 410,000) | AID 588856; also: potency is read from the fitted curve at half-maximal effect
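CellTiter-Glo luminescence gave cytotoxicity after 18 hours at 37 degrees C. The cells were HepG2 CAGA-GFP in 1% FBS DMEM, stimulated with 500 pg/mL TGF-beta after compound addition. %Activity was normalised to no-cell wells (complete cell-killing) and DMSO (no toxicity), and curves were fitted and classified.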
TDP1 block – blocks human tyrosyl-DNA phosphodiesterase 1. Q9NUW8. recombinant TDP1, AlphaScreen DNA substrate cleavage. Potency, µM (highest dose often 130 µM), for the others: at the top dose activity change, negative = inhibition, actives largely listed as inhibitors. actives 0.28% (n = 350,000). AID 485290; also: potency is read from the fitted curve at half-maximal effect; % is scaled to controls: 0 for no effect and ±100 for the full control effect; nearly all actives have a fitted effect of over 40% in size
Target sequence (Q9NUW8 whole entry, looked up): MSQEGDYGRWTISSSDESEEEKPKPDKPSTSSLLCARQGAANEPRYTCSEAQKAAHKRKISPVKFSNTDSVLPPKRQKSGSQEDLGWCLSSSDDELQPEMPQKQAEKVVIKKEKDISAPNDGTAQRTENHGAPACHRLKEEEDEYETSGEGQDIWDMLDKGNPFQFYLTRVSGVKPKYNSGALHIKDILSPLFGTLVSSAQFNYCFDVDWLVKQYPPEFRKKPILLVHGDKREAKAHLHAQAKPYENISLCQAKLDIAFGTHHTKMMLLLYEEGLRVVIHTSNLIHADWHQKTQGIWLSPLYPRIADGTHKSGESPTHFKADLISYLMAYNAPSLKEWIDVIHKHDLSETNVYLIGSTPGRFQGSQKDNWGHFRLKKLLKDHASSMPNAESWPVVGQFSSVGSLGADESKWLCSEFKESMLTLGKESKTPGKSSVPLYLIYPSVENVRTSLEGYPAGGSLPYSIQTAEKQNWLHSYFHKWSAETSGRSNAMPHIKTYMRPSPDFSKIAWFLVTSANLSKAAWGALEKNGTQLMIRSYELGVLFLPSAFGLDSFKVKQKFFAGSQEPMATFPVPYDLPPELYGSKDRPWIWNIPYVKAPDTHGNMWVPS
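Recombinant human Tdp1 (E. coli-expressed, 1 nM final) preincubated with compounds 15 min at room temperature, then 5'-biotin/3'-phosphotyrosine-FITC DNA substrate (15 nM final) added for 5 min. AlphaScreen beads (10 ug/ml final) added 10 min; cleavage lowers signal.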
DT40 TDP1 no CPT – qHTS for Inhibitors of human tyrosyl-DNA phosphodiesterase 1 (TDP1): qHTS in cells in absence of CPT; DT40 Tdp1-/- hTDP1 cells, no CPT, ATP luminescence, 48 h; Potency, µM (doses to about 46.2 µM), without a hit: top-dose activity change, negative = growth inhibition, actives largely listed as inhibitors; actives 15% (n = 420,000); AID 686978, 2013; also: potency is read from the fitted curve at half-maximal effect; % is scaled to controls: 0 for no effect and ±100 for the full control effect; nearly all actives have a fitted effect of over 55% in size
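Readout: luminescence from CellTiter-Glo after 30 min in the dark at RT. Cells: DT40 Tdp1-/- with stable hTDP1, 400/well. Exposure: compounds alone, ≥48 hr, 37 °C.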
TGFb inhibitor – TGF-b pathway inhibition; HepG2 CAGA-GFP TGF-b/SMAD3 reporter, GFP fluorescence, 18 h; TGF-beta stimulated, 500 pg/mL final; Potency, µM (titrated, usually from 46.1 µM), without a hit: at the highest dose activity, negative = inhibition, hits mostly inhibitors; actives 1.2% (n = 410,000); also: potency is read from the fitted curve at half-maximal effect; % is scaled to controls: 0 for no effect and ±100 for the full control effect; nearly all actives have a fitted effect of over 65% in size
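TGF-beta reporter screen: HEPG2 CAGA-GFP, 1% FBS, 500 pg/mL TGF-beta final, 18 h; per-cell GFP summed per well; curves fitted and categorized by class.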
TDP1 cell CPT – growth inhibition of DT40 Tdp1-/-;hTDP1 cells with camptothecin (screen for TDP1 inhibitors); Potency, µM (doses to about 46.2 µM), inactives show at the highest dose activity change, negative = growth inhibition, usual class: inhibitors; actives 12% (n = 420,000); chicken DT40 Tdp1-/-;hTDP1 cells + 20 nM CPT, ATP luminescence, 48 h; also: potency is read from the fitted curve at half-maximal effect; % is scaled to controls: 0 for no effect and ±100 for the full control effect; nearly all actives have a fitted effect of over 55% in size
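Chicken DT40 Tdp1-/- cells stably complemented with human TDP1 were seeded at 400 cells/well in medium containing 20 nM camptothecin, exposed to pin-transferred compounds, and grown at 37 °C for at least 48 hr. Viability was read as ATP luminescence.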
Active calls of the source: *; [ ] = remark or other dose. The list is not random: actives were taken first. Their share in the collection is about 19%. Unless noted, calls follow the shape of the dose curve; as a rule, active = well fitted curve in the direction sought with a large enough effect; inconclusive = small, poorly fitted or top-dose-only effect, or another doubt; inactive = no such curve, though single readings can be large; an effect the other way counts as inactive or inconclusive.

Results for c1cc(CCN2CCCC2)ccn1 ?
IL1B secr inh: 0.0; HepG2 tox: -2.3%; TDP1 block: inconclusive; DT40 TDP1 no CPT: 24.7%; TGFb inhibitor: -10.7%; TDP1 cell CPT: -6.9%

Results for OCCN(CCO)CCO ?
TDP1 block: 8.2%; DT40 TDP1 no CPT: 1.2%; TDP1 cell CPT: 15.5%

How did CC1=CC2/C=C(\C)CCC(O)C(O)/C=C/C(=O)C23C(=O)NC(CC(C)C)C3C1C (stereo not drawn) do in these assays?
IL1B secr inh: -105.9*; HepG2 tox: -116.5%; TDP1 block: 1.3%; DT40 TDP1 no CPT: 1.84µM*; TGFb inhibitor: 3.16µM*; TDP1 cell CPT: 3.66µM*

How did COc1ccc2nc(-c3ccc(CN4CCC(n5c(=O)[nH]c6ccccc65)CC4)cc3)c(-c3ccccc3)nc2c1 do in these assays?
IL1B secr inh: -60.6*; DT40 TDP1 no CPT: 14.6µM*; TDP1 cell CPT: 18.4µM*

How did Ic1c(C2=CCCCC2)[se]c2ccccc12 do in these assays?
TDP1 block: 2.0%

What do the screens show for `CC(C)=CCCC1(C)C=Cc2c(O)c3c(c(CC=C(C)C)c2O1)OC12C(=CC4CC1C(C)(C)OC2(C/C=C(/C)C(=O)O)C4=O)C3=O` (stereo not drawn)?
TDP1 block: 12.9%; DT40 TDP1 no CPT: 1.03µM*; TDP1 cell CPT: 0.92µM*

How did Cn1c(=O)oc2cc(S(=O)(=O)N3CCC(C(=O)N4CCN(c5ccc(F)cc5)CC4)CC3)ccc21 do in these assays?
IL1B secr inh: 7.0; HepG2 tox: -3.3%; TDP1 block: 1.9%; DT40 TDP1 no CPT: 9.2µM*; TGFb inhibitor: -3.1%; TDP1 cell CPT: 25.9µM*

How did O=C(Nc1ncc(Cc2ccccc2)s1)C1=NCCN1 do in these assays?
IL1B secr inh: -6.0; HepG2 tox: -28.5%; TDP1 block: 5.5%; DT40 TDP1 no CPT: inconclusive; TGFb inhibitor: -2.9%; TDP1 cell CPT: -27.9%

What do the screens show for `CCOP(=O)(OCC)C(Nc1cccc([N+](=O)[O-])c1)c1ccc(OC)cc1` (stereo not drawn)?
IL1B secr inh: -13.1; HepG2 tox: -7.3%; DT40 TDP1 no CPT: 13µM*; TGFb inhibitor: 14.9%; TDP1 cell CPT: inconclusive

Results for CCOC(=O)c1ncn2c1CN(C)C(=O)c1cc(F)ccc1-2 ?
IL1B secr inh: -53.1*; HepG2 tox: -22.0%; TDP1 block: 11.3%[56.1 µM]; DT40 TDP1 no CPT: -18.7%; TGFb inhibitor: 15.0%; TDP1 cell CPT: inconclusive

What do the screens show for `CCCCC/C=C\C/C=C\C/C=C\CCCCC(=O)NCCO`?
TDP1 block: 2.5%

What do the screens show for `C[C@H](NC(C)(C)C)C(=O)c1cccc(Cl)c1`?
TDP1 block: 12.3%[21 µM]

How did O=C(NCc1ccc(C(=O)N2CCC3(CC2)OCCO3)cc1)c1ccc2c(c1)OCO2 do in these assays?
IL1B secr inh: 5.5; HepG2 tox: 1.3%; TDP1 block: 3.0%; DT40 TDP1 no CPT: -23.7%; TGFb inhibitor: -1.9%; TDP1 cell CPT: -15.2%

How did CN1CCc2cc3c(cc2C1O)OCO3 (stereo not drawn) do in these assays?
TDP1 block: 3.6%; DT40 TDP1 no CPT: 2.6%; TDP1 cell CPT: 6.8%

How did COc1ccc(-n2c(C)nc3ccccc3c2=O)c([N+](=O)[O-])c1 do in these assays?
IL1B secr inh: -9.6; HepG2 tox: 10.2%; TDP1 block: 6.4%; DT40 TDP1 no CPT: inconclusive; TGFb inhibitor: -13.7%; TDP1 cell CPT: -20.3%

Results for COc1cc(NC(=O)c2cccc3c(-c4cccnc4)coc23)cc(OC)c1OC ?
IL1B secr inh: -77.7*; HepG2 tox: -22.0%; DT40 TDP1 no CPT: 3.26µM*; TGFb inhibitor: 2.5%; TDP1 cell CPT: 3.66µM*

What do the screens show for `CCOP(=O)(OCC)Oc1ccc2ccc(=O)oc2c1`?
TDP1 block: 6.2%

How did CC1OC(C)OC(C)O1 (stereo not drawn) do in these assays?
TDP1 block: 3.1%; DT40 TDP1 no CPT: -23.7%; TDP1 cell CPT: 14.9%

How did C[C@]12CCC3C(CC[C@H]4C[C@H](O)[C@H](O)C[C@]34C)C1CC[C@@H]2O (stereo partly drawn) do in these assays?
IL1B secr inh: 13.8; HepG2 tox: -13.3%; DT40 TDP1 no CPT: inconclusive; TGFb inhibitor: 15.1%; TDP1 cell CPT: 20.6µM*

How did COC(=O)C1=C(c2cccc(OCc3ccccc3)c2)C[C@@H]2CC[C@H]1N2C(=O)NCc1ccccc1C(F)(F)F do in these assays?
IL1B secr inh: -11.2; HepG2 tox: -10.7%; TDP1 block: -0.2%; DT40 TDP1 no CPT: 23.1µM*; TGFb inhibitor: -0.8%; TDP1 cell CPT: 20.6µM*

What do the screens show for `Cc1cccc(N(C)S(=O)(=O)c2cc(-c3cnc(C4CC4)o3)ccc2C)c1`?
HepG2 tox: -31.5%; TDP1 block: 1.2%; DT40 TDP1 no CPT: 23.1µM*; TGFb inhibitor: inconclusive; TDP1 cell CPT: 16.4µM*

What do the screens show for `O=C(CCN1CC1)OCCOC(=O)CCN1CC1`?
IL1B secr inh: -2.5; HepG2 tox: 0.4%; DT40 TDP1 no CPT: 4.61µM*; TGFb inhibitor: 1.1%; TDP1 cell CPT: 5.17µM*

Results for O=C(Nc1ccon1)c1cccn(Cc2cccc(Cl)c2)c1=O ?
HepG2 tox: -16.0%; TDP1 block: 6.6%; DT40 TDP1 no CPT: -0.9%; TGFb inhibitor: -4.9%; TDP1 cell CPT: -21.7%

What do the screens show for `COc1ccc(CCn2c(O)c(C=Nc3cccc(F)c3)c(=O)[nH]c2=O)cc1OC`?
IL1B secr inh: 18.1; HepG2 tox: -13.5%; DT40 TDP1 no CPT: -25.9%; TGFb inhibitor: -9.5%; TDP1 cell CPT: inconclusive

How did CN(C)CCCCCCN(C)C (tested in a mixture with another compound) do in these assays?
DT40 TDP1 no CPT: 2.8%; TDP1 cell CPT: -6.0%
